Reference: PubChem BioAssay (Tox21)
Records with an inconclusive call do not appear. A structure can be active in one record and inactive in another. Calls of active or inactive are those of the source. Calls follow the shape of the full dose curve.

Assay: qHTS assay to identify small molecule antagonists of the sonic hedgehog signaling (Shh) pathway (AID 1259369); also: nearly all actives have a fitted effect of over 45% in size
Details: NIH/3T3 Gli1-Luc reporter, Shh antagonist, luminescence 24 h; series mostly up to 92.4 µM; activity change, negative = inhibition: at the top concentration
From the text: U.S. Tox21 Program National Center for Advancing Translational Sciences [NCATS] NIH Chemical Genomics Center [NCGC] U.S. Environmental Protection Agency [EPA] National Institutes of Environmental Health Sciences [NIEHS] National Toxicology Program [NTP] U.S. Food and Drug Administration [FDA] Tox21 Assay Overview: The sonic hedgehog (Shh) pathway is essential for normal embryonic development. Dysregulation of the Shh pathway can cause severe developmental defects in organs. Therefore chemicals that interfere with the pathway are potential developmental toxicants. A cell line designated 3T3Gli1-Luc (DMB/OARSA/CFSAN/FDA, Laurel, MD), a NIH/3T3 derived clone containing stably integrated Gli1-Luc reporter is used to detect chemical interference of the Shh pathway, by changes in the expression of the firefly Luc gene under the control of the Gli1 transcriptional response element. This cell line was used to screen Tox21 libraries for identifying and prioritizing the potential developmental toxicants that interfere Shh pathway. Conditioned medium-stimulated mode was used to screen for chemicals inhibiting Shh signaling.
Tox21 Assay Protocol Summary: 3T3 Gli1-Luc cells were dispensed at 2,000 per well in 5uL of culture medium into white solid bottom 1536-well plates (Greiner Bio-One, Monroe, NC) using a Multidrop Combi (Thermo Scientific, Waltham, MA) dispenser. The assay plates were incubated at 37 C and 5% CO2 for 4hr, and then 23nL of compounds dissolved in DMSO and positive control were transferred using a Pintool station (Wako, San Diego, CA). The compound transfer was followed by the addition of 1ul conditioned medium or assay buffer using two separate tips of Flying Reagent Dispenser (FRD, Aurora Discovery, San Diego, CA). The assay plates were incubated at 37C and 5% CO2 for 24hr. For luciferase read, 4uL of Amplite Luciferase reporter gene assay reagent (AAT Bioquest, Inc. Sunnyvale, CA) was added to each well of the assay plates using FRD and incubated at room temperature for 30min. The luminescence signal was measured using a ViewLux plate reader (Perkin Elmer, Shelton, CT).
% is scaled to controls: 0 for no effect and ±100 for the full control effect; potency is read from the fitted curve at half-maximal effect.

SMILES	activity change, negative = inhibition	Potency
Fc1c(F)c(F)c(Br)c(F)c1F	6.52% (inactive)	
Cc1c(C(=O)NN2CCCCC2)nn(-c2ccc(Cl)cc2Cl)c1-c1ccc(Cl)cc1	-13.3% [at 42.5 µM] (inactive)	
CC1=CC(=O)CC(C)(C)C1(O)/C=C/C(C)=C\C(=O)O (stereo not given)	11.2% (inactive)	
CNC(=O)N(c1ccccc1)c1ccccc1		6.89 µM (active)
C[N+]1(C)CCC(=C(c2ccccc2)c2ccccc2)CC1	-2.41% [at 42.5 µM] (inactive)	
CC(C)CCCCCOC(=O)CCCCC(=O)OCCCCCC(C)C	-19.5% (inactive)	
COc1ccc(CCC(=O)c2c(O)cc(O[C@@H]3O[C@H](CO)[C@@H](O)[C@H](O)[C@H]3O[C@@H]3O[C@@H](C)[C@H](O)[C@@H](O)[C@H]3O)cc2O)cc1O	9.06% (inactive)	
Cc1cc(C(=C2C=CC(=Nc3ccc(S(=O)(=O)O)cc3S(=O)(=O)O)C=C2)c2ccc(Nc3ccc(S(=O)(=O)O)cc3)cc2)ccc1N	-1.32% [at 42.5 µM] (inactive)	
Cc1cc2nc3ccc(=[N+](C)C)cc-3sc2cc1N		2.66 µM (active)
NCC1CCCC(CN)C1 (stereo not given)	15.5% (inactive)	
Cc1cc(O)c2c(O)c3c(O)cccc3cc2c1	-13.2% [at 42.5 µM] (inactive)	
C1COCO1	-6.99% (inactive)	
CC(C)(C)C(=O)C(Oc1ccc(Cl)cc1)n1ccnc1 (stereo not given)	-25.9% [at 42.5 µM] (inactive)	
CCOC(=O)/C=C/C(=O)O	-25.4% (inactive)	
CCCCCCCCCOC(C)=O	16% (inactive)	
COC(OC)(C(=O)c1ccccc1)c1ccccc1	-17.6% (inactive)	
O=C(NCCCN1CCOCC1)c1ccc(Cl)cc1	23.5% [at 42.5 µM] (inactive)	
CCCc1c(OCCCOc2ccc(OCC(=O)O)cc2)ccc(C(C)=O)c1O	-0.93% (inactive)	
CCOC(=O)CC(=O)C(=O)OCC	21.1% (inactive)	
C=C(C)C(=O)OCCOC(=O)CC(C)=O	14.4% (inactive)	

SMILES	activity change, negative = inhibition	Potency
CC(CCc1ccc2c(c1)OCO2)NN (stereo not given)	2.96% [at 42.5 µM] (inactive)	
O=C(O)C(Cc1cc(I)c(O)c(I)c1)c1ccccc1 (stereo not given)	26.5% [at 42.5 µM] (inactive)	
O=C(O)c1ccccc1NCCc1ccccc1	23.8% [at 42.5 µM] (inactive)	
COC(=O)Nc1nc2ccc(C(=O)c3cccs3)cc2[nH]1		0.335 µM (active)
CC(C)=CC=O	7.24% (inactive)	
Cc1ccc(Nc2nccc(N(C)c3ccc4c(C)n(C)nc4c3)n2)cc1S(N)(=O)=O		1.88 µM (active)
Cc1nc2ccccc2s1	-1.69% (inactive)	
CC(=O)CC(c1ccc([N+](=O)[O-])cc1)c1c(O)c2ccccc2oc1=O (stereo not given)	21.4% [at 42.5 µM] (inactive)	
COc1cc2[nH]c(=O)[nH]c(=O)c2cc1OC	-18% [at 42.5 µM] (inactive)	
CCCCCCCCCCCCCCCCBr	18.7% [at 19 µM] (inactive)	
CN1C(=O)CC(C)(c2ccccc2)C1=O (stereo not given)	15.2% [at 42.5 µM] (inactive)	
COc1cc2c(cc1OC)-c1cc(=Nc3c(C)cc(C)cc3C)n(C)c(=O)n1CC2		0.596 µM (active)
CC[C@@H]([C@H](C)O)n1ncn(-c2ccc(N3CCN(c4ccc(OC[C@@H]5CO[C@@](Cn6cncn6)(c6ccc(F)cc6F)C5)cc4)CC3)cc2)c1=O		0.188 µM (active)
CCC(C(=O)OCCN(CC)CC)c1ccccc1 (stereo not given)	18.2% [at 42.5 µM] (inactive)	
CCCCN(CCCC)CCCOC(=O)c1ccc(N)cc1	-0.195% [at 42.5 µM] (inactive)	
CCC1(C)CC(=O)NC1=O (stereo not given)	19.6% [at 42.5 µM] (inactive)	
COC(=O)c1cc(Cl)ccc1NS(=O)(=O)C(F)(F)F	6.65% [at 42.5 µM] (inactive)	
Cc1cc(O)c(C(C)C)cc1Cl		15.4 µM (active) and inactive
CC(C)C(=O)O	1.19% (inactive)	
COCC(O)CO (stereo not given)	7.46% (inactive)	
